33 compounds from the supplement of paper PMC7366291 can be followed below.

Where a name gives a salt, the structure may show the parent alone.

The experiment relates to Danio rerio Tg(wt1b:EGFP) embryo, pronephros. The experiment is described as follows: fraction of imaged embryos annotated as normal kidney; higher = less nephrotoxic; extreme values may be limits of the assay. The settings on record: 25 µM; exposure: 24-48 hpf. The essentials:
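Tricaine-anaesthetised Tg(wt1b:EGFP) zebrafish larvae were oriented dorsally in agarose-filled 96-well plates, and their pronephroi were recorded by widefield fluorescence at 470 nm in 10 z-slices. Before this, the dechorionated embryos had been exposed in 12-well plates to 25 μM compound in 0.5% DMSO and 5 mM HEPES-buffered E3 with 0.003% PTU, from 24 to 48 hpf at 28.5°C. Maximum projections were annotated manually for each embryo, and the read-out is the fraction per treatment classed as normal kidney.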
Take `CCN(CC)C(=O)/C(C#N)=C/c1cc(O)c(O)c([N+](=O)[O-])c1` [Entacapone]: the “fraction of imaged embryos annotated as normal kidney” value (from here on “fraction of imaged embryos annotated”) was 0.583. The result for `COC(=O)[C@@H]1[C@H]2C[C@H]3c4[nH]c5ccccc5c4CCN3C[C@@H]2CC[C@@H]1O` [Yohimbine hydrochloride] reads 0.727. The result for `CC(=O)SCC(Cc1ccccc1)C(=O)NCC(=O)OCc1ccccc1` (stereo not drawn) [Racecadotril] reads 0.167. The figure for `O=C(NC(Cc1cc(=O)[nH]c2ccccc12)C(=O)O)c1ccc(Cl)cc1` (stereo not drawn) [Rebamipide] is 0.917. For the compound `CN1CCN(c2c(F)cc3c(=O)c(C(=O)O)cn(CCF)c3c2F)CC1` [Fleroxacin], the “fraction of imaged embryos annotated” value is 0.917. The figure for `C[C@H]1[C@H](NC(=O)/C(=N\OC(C)(C)C(=O)O)c2csc(N)n2)C(=O)N1S(=O)(=O)O` [Aztreonam] is 0.917. Regarding `CCCCN(CCCC)CCCOC(=O)c1ccc(N)cc1` [Butacaine], the “fraction of imaged embryos annotated” value amounted to 0.917.

As for `COc1ccc(CN2CCN(C(c3ccc(F)cc3)c3ccc(F)cc3)CC2)c(OC)c1OC` [Lomerizine hydrochloride], the “fraction of imaged embryos annotated” value came out at 0.583. For the compound `Cc1ccsc1/C=C/C1=NCCCN1C` [Morantel tartrate], the “fraction of imaged embryos annotated” value was determined as 0.5. Regarding `CN(C)C(=N)NC(=N)N` [Metformin hydrochloride], the “fraction of imaged embryos annotated” value is 0.833.

In the case of `COc1ccc2[nH]c([S+]([O-])Cc3ncc(C)c(OC)c3C)nc2c1` (stereo not drawn) [Omeprazole], the “fraction of imaged embryos annotated” value turned out to be 0.667. The result for `CCN1CCN(C(=O)N[C@@H](C(=O)N[C@@H]2C(=O)N3[C@@H]2SC(C)(C)[C@@H]3C(=O)O)c2ccccc2)C(=O)C1=O` [Piperacillin sodium salt] reads 0.667; that for `CC[C@H](C)C(=O)O[C@H]1CCC=C2C=C[C@H](C)[C@H](CC[C@@H]3C[C@@H](O)CC(=O)O3)[C@H]21` [Mevastatin], 0; that for `COc1ccc2c(c1)N(C[C@H](C)CN(C)C)c1ccccc1S2` [Methotrimeprazine maleat salt], 0.909. The figure for `CC(C)(C)C(=O)OCOC(=O)[C@@H]1N2C(=O)[C@@H](NC(=O)[C@H](N)c3ccccc3)[C@H]2SC1(C)C` [Pivampicillin] is 1. The result for `CN(CCOc1ccc(CC2SC(=O)NC2=O)cc1)c1ccccn1` (stereo not drawn) [Rosiglitazone Hydrochloride] reads 0.833.

As to `CCN1CCCC1CNC(=O)c1cc(S(N)(=O)=O)ccc1OC` (stereo not drawn) [Sulpiride], the “fraction of imaged embryos annotated” value is 0.75. The result for `CC(=O)Nc1ccc(O)cc1` [Acetaminophen] reads 1; that for `CC(CN(C)C)CN1c2ccccc2CCc2ccccc21` (stereo not drawn) [Trimipramine maleate salt], 0.833; that for `Cc1cccn2c(=O)c(-c3nnn[nH]3)cnc12` [Pemirolast potassium], 1. The result for `Cc1c(NC(=O)c2cccnc2)c(=O)n(-c2ccccc2)n1C` [Nifenazone] reads 0.833; that for `CC(C)(C)C(=O)OCOC(=O)[C@@H]1N2C(=O)[C@@H](/N=C/N3CCCCCC3)[C@H]2SC1(C)C` [Pivmecillinam hydrochloride], 0.75; that for `COc1ccc(C2CNC(=O)C2)cc1OC1CCCC1` (stereo not drawn) [Rolipram], 0.833. The figure for `COc1ccc(C(=O)NCc2ccc(OCCN(C)C)cc2)cc1OC` [Itopride] is 0.8.

`O=C(NCC1CCCCN1)c1cc(OCC(F)(F)F)ccc1OCC(F)(F)F` (stereo not drawn) [Flecainide acetate]: the “fraction of imaged embryos annotated” value came to 0.75. On to `Nc1ccc(/N=N/c2ccccc2)c(N)n1` [Phenazopyridine hydrochloride], for which the “fraction of imaged embryos annotated” value came to 0.583.

With `C1CCC(C(CC2CCCCN2)C2CCCCC2)CC1` (stereo not drawn) [Perhexiline maleate], the “fraction of imaged embryos annotated” value was found to be 0.909.

As to `CN[C@@H]1[C@H](O[C@H]2[C@H](O[C@H]3[C@H](O)[C@@H](O)[C@H](N=C(N)N)[C@@H](O)[C@@H]3N=C(N)N)O[C@@H](C)[C@]2(O)C=O)O[C@@H](CO)[C@H](O)[C@H]1O` [Streptomycin sulfate], the “fraction of imaged embryos annotated” value came to 0.917. The result for `CC(C)(O/N=C(\C(=O)N[C@@H]1C(=O)N2C(C(=O)[O-])=C(C[n+]3ccccc3)CS[C@H]12)c1csc(N)n1)C(=O)O` [Ceftazidime pentahydrate] reads 1. For `Nc1ccc(S(N)(=O)=O)cc1` [Sulfanilamide], the “fraction of imaged embryos annotated” value was 0.833. The figure for `Cc1ncc(C[n+]2csc(CCO)c2C)c(N)n1` [Thiamine hydrochloride] is 0.917; for `CN(C)[C@@H]1C(O)=C(C(N)=O)C(=O)[C@@]2(O)C(O)=C3C(=O)c4c(O)ccc(Cl)c4[C@@H](O)[C@H]3C[C@@H]12` [Demeclocycline hydrochloride] it is 0.5; for `Cc1cnc(C(=O)NCCc2ccc(S(=O)(=O)NC(=O)NC3CCCCC3)cc2)cn1` [Glipizide] it is 0.833.
